Screening data: PubChem BioAssay, National Center for Advancing Translational Sciences (NCATS)
Hits are enriched below; roughly 12% of the tested compounds scored in any of these assays.
Sfp inh: Sfp phosphopantetheinyl transferase inhibition | actives 3.5% (n = 310,000) | Biochemical Sfp PPTase activity, qHTS | Q9F4F7 | Potency, µM, inactives show largest response in the series, negative = inhibition, most hits filed as inhibitors;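 also: the enzyme is Sfp with the accession as filed and its product quenches rhodamine fluorescence; 0% = enzyme reaction without inhibitor and -100% = no enzyme wells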
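After 15 min at room temperature with compound, 15 nM Sfp received 5 uM rhodamine-CoA plus 12.5 uM BHQ-2-ybbR (50 mM Hepes pH 7.6, 10 mM MgCl2). Rate came from the fluorescence difference over 30 min, ex 525/em 598 nm.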
BAZ2B inh: blocks human BAZ2B; Q9UIF8; actives 4.4% (n = 360,000); AID 504333; Potency, µM (series often up to 114 µM), inactives show at the highest dose activity change, negative = inhibition, actives largely listed as inhibitors; AlphaScreen BAZ2B-H3K14Ac peptide displacement; also: % is scaled to controls: 0 for no effect and ±100 for the full control effect; nearly all actives have a fitted effect of over 60% in size
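Complex of BAZ2B and biotin-H3K14Ac (50 nM apiece) forms over 30 min at RT, then faces library compounds up to 110 uM for another 30 min; AlphaScreen beads added, 20 min dark incubation, luminescence read.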
HP1b chromo inh: blocks HP1-beta chromodomain binding to methylated histone tails | AlphaScreen HP1-beta / biotin-H3K9me3 peptide binding | AID 540317 | P83916 | Potency, µM (titrated, usually from 114 µM), for the others: at the top dose activity change, negative = inhibition, usual class: inhibitors | actives 0.56% (n = 390,000); also: nearly all actives have a fitted effect of over 70% in size
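Compound inhibition of the preformed complex between 50 nM HP1-beta and 50 nM biotinylated H3K9me3 peptide was read by AlphaScreen. Buffer was PBS pH 7.4 with 0.01% Tween-20. Incubations ran 30 min at room temperature, with 10 ug/mL donor/acceptor beads.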
G9a block: inhibitors of human histone lysine methyltransferase G9a; Q96KQ7; G9a H3K9 monomethylation, AlphaScreen, 2 h; Potency, µM (doses to about 102 µM), without a hit: top-dose activity, negative = inhibition, actives largely listed as inhibitors; actives 8.8% (n = 350,000); AID 504332; also: % is scaled to controls: 0 for no effect and ±100 for the full control effect; nearly all actives have a fitted effect of over 75% in size
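Compounds were preincubated with 20 nM G9a for 15 min, after which biotinylated H3K9 peptide (500 nM) and SAM (20 uM) started a 2 h room-temperature reaction. Monomethylated product was quantified by antibody-based AlphaScreen chemiluminescence.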
JMJD2A Tudor: JMJD2A Tudor domain (human) inhibition; O75164; AlphaScreen JMJD2A-Tudor / H3K4me3 peptide binding; Potency, µM (doses to about 114 µM), for inactives: top-dose activity change, negative = inhibition, hits mostly inhibitors; actives 4.4% (n = 390,000); also: % is scaled to controls: 0 for no effect and ±100 for the full control effect; nearly all actives have a fitted effect of over 50% in size
Starred values were filed as active, the others as inactive; ? = inconclusive; · = not tested or not shown; ! = not confirmed by another sample; [ ] = dose if it differs, or a comment. Calls follow the shape of the dose curve; as a rule, active = well fitted curve in the direction sought with a large enough effect; inconclusive = small, poorly fitted or top-dose-only effect, or another doubt; inactive = no such curve, though single readings can be large; an effect the other way counts as inactive or inconclusive. Potency is read from the fitted curve at half-maximal effect.

SMILES	Sfp inh	BAZ2B inh	HP1b chromo inh	G9a block	JMJD2A Tudor
Fc1ccccc1-c1n[nH]c(=S)n1CC1CCCO1 (centres undefined)	1%	-12%	44%	27%[12.7 µM]	-11%
COc1ccc(-n2nc3cc(C)c(N)c(Br)c3n2)cc1	40µM*	-3%	-26%	?	-16%[11.4 µM]
CC(C)(Oc1ccc(Cl)cc1)C(=O)Nc1nnc2n1CCS2	·	?	11%[57 µM]	21%[59 µM]	79µM*
CC1C2(C)OC(=N)C(C#N)(C(C)O2)C1(C#N)C#N (centres undefined)	-10%	-24%	68%	71µM*	-7%
COc1ccccc1NC(=O)c1cc2cc3ccc(OC)c(Cl)c3nc2s1	·	79µM*	5%[57 µM]	28µM*	56µM*
N#Cc1cccc(NC(=O)N2CCCC3(CCN(C(=O)c4ccco4)CC3)C2)c1	-2%	·	·	-10%[12.7 µM]	·
COc1ccc(-c2nn(-c3ccccc3)cc2/C=N/N=C(N)N)cc1OC	50µM*	?	-12%	?	?
CCCCNC(=O)C1CCN(S(=O)(=O)c2cc(Br)cc3c2N(C(=O)CC)CC3)CC1	·	-2%	9%	-1%[59 µM]	-16%
NCCc1cnc(-c2cccc(C(F)(F)F)c2)[nH]1	4%	·	·	·	·
CCN(CC)c1ccc(-n2c(C)c(C(C)=O)c(C(C)=O)c2C)cc1	-7%	·	?	?	89µM*
C[C@@H]1C[C@](C)(C(=O)c2ccc3c(c2)OCO3)C=C1c1ccc2c(c1)OCO2	-4%	·	·	·	·
O=C(NC1CCN(S(=O)(=O)c2ccc(Cl)c(F)c2)CC1)c1cccnc1	2%	-8%	37%	-5%	2%
O=C(COC(=O)c1ccccc1)NCc1ccco1	-20%	50µM*	-12%	-5%[59 µM]	?
CC1CC(C)(C)NC(=S)N1CCC(=O)N1CCN(c2ccccc2)CC1 (centres undefined)	-3%	-22%	7%	40µM*	-4%
COc1ccc(C2c3c(oc4ccccc4c3=O)C(=O)N2Cc2ccncc2)cc1 (centres undefined)	8%	0%	·	0%[59 µM]	·
COc1cc(C(=O)OCC(=O)c2cc(C)n(CC3CCCO3)c2C)cc(OC)c1C (centres undefined)	·	50µM*	-13%	?	45µM*
CN(C)CCOC(c1ccc(Cl)cc1)c1ccccn1 (centres undefined)	18%	-2%	71%	45µM*!	-6%
O=C([C@@H]1CC=C[C@@H]2CCN(C3CCCCC3)C(=O)[C@@H]21)N1CCN(c2ccccc2)CC1	·	·	18%	·	-25%
CCCC1=[N+](CC(=O)c2ccccc2)CCn2cccc21	7%	-34%	22%	-14%[59 µM]	-15%
CCOc1cc(C2C(C(=O)c3ccco3)=C(O)C(=O)N2CCc2ccccc2)ccc1O (centres undefined)	13%	?	41%	?	?
CN1c2ccccc2C(C)(C)C12CC(CCl)=NO2 (centres undefined)	-8%	-6%	23%	-10%[2.33 µM]	-21%
Cc1occc1-c1nnc(SCCCC(=O)c2ccc(F)cc2)n1C	50µM*	?	7%	50µM*	-29%
Cc1sc2nc(CSc3ccc([N+](=O)[O-])cc3)[nH]c(=O)c2c1C	50µM*	-2%	·	?	·
S=c1[nH]nc(-c2ccccn2)n1/N=C/c1ccc(Br)s1	12%	13µM*	14%	1.3µM*	7.9µM*
CSCCC(NS(=O)(=O)c1ccccc1)C(=O)OC(C)C(=O)Nc1ccc(Cl)cn1 (centres undefined)	·	-20%	31%	-1%[12.7 µM]	-17%
O=c1[nH]c(C2CCN(S(=O)(=O)c3ccc([N+](=O)[O-])cc3)CC2)nc2c1nnn2Cc1ccccc1	-5%	?	4%	-2%	-19%
COCCn1c(C)cc(C(=O)CSc2nc3nc(C)cc(C)n3n2)c1C	-5%	-10%	1%	?	-24%
CCOc1cccc(C=Nc2cc(C)cc(C)c2O)c1O	-8%	?	-22%	?	18µM*
O=C1C2C3CCC(C3)C2C(=O)N1Cc1ccco1 (centres undefined)	-6%	-16%	43%	-3%[59 µM]	-10%
